PNC inhibitor = High Content Assay for Compounds that inhibit the Assembly of the Perinucleolar Compartment. PC3M PTB-GFP, PNC prevalence imaging, 16 h; active compounds read low. activity change (PNC), negative = inhibition, % at 10 µM. 3.1% of 140,000 active;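 active = readout at or below -70, meaning at least 70% loss of cells showing the perinucleolar compartment, a nuclear body marking cancer cells; inconclusive = readout between -30 and a set limit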;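 also: plate controls were DMSO wells for no effect and camptothecin positive control wells for full effect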
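Compounds are pinned in duplicate onto adhered PC3M cells stably expressing GFP-tagged PTB and incubated 16 h at 37 C. Cells are then fixed, nuclei stained with Hoechst, and PNC-positive cells counted.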
HPGD inh = qHTS Assay for Inhibitors of HPGD (15-Hydroxyprostaglandin Dehydrogenase) | 15-hydroxyprostaglandin dehydrogenase [NAD(+)] (Homo sapiens), P15428 | 4.3% of 150,000 active | Potency, µM, without a hit: at the top dose activity change, negative = inhibition, hits mostly inhibitors | purified HPGD, NADH fluorescence kinetic, PGE2 substrate; also: potency is read from the fitted curve at half-maximal effect
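NADH formation kinetics: reaction with 30 uM PGE2 and 1 mM NAD+ (final), 20 nM enzyme, Tris-HCl pH 8 with Tween 20, after 15 min compound preincubation at room temperature. Fluorescence change, last versus first of five reads.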
ALDH1A1 inh = qHTS Assay for Inhibitors of Aldehyde Dehydrogenase 1 (ALDH1A1) | Purified ALDH1A1, NADH fluorescence, propionaldehyde substrate | Potency, µM (top dose mostly 75.3 µM), without a hit: at the highest dose activity, negative = inhibition, actives largely listed as inhibitors | AID 1030, 2008 | 7.3% of 220,000 active;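 also: potency is read from the fitted curve at half-maximal effect; plate controls were no enzyme wells and a reference inhibitor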
Target sequence (P00352 whole entry, looked up): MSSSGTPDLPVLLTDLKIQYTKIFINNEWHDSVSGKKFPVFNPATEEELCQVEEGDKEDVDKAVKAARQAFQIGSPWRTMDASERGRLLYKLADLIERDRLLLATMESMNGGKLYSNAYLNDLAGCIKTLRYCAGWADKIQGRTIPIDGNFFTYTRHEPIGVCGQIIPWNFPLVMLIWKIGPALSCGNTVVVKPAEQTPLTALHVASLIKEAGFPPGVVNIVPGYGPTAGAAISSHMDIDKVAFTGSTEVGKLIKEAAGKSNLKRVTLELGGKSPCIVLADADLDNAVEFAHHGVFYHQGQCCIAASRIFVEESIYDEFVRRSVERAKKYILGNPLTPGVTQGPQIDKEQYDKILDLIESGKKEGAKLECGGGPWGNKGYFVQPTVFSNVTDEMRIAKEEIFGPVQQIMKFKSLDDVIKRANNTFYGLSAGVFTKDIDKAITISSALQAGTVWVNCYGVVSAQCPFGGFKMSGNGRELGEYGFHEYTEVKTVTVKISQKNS
Starred values were filed as active, the others as inactive; ? = inconclusive; · = not tested or not shown; [ ] = remark or other dose. Rows were chosen to be rich in hits. Some 11% of all compounds tested hit in one or more screens of this group. Unless noted, calls follow the shape of the dose curve; as a rule, active = well fitted inhibition curve with a large enough effect (not every such curve was filed as active); inconclusive = small, poorly fitted or top-dose-only effect, or another doubt; inactive = no such curve, though single readings can be large or run the other way. Unless noted, % is scaled to controls: 0 for no effect and ±100 for the full control effect.

SMILES | PNC inhibitor | HPGD inh | ALDH1A1 inh
CCCOC(=O)Nc1cccc(C(C)=O)c1 | -100* | 10µM* | -1%
O=C(COc1ccccc1)Nc1sc2c(c1C(=O)NCc1cccnc1)CCCC2 | 21 | -12% | 20µM*
CSCC[C@H](NC(=O)Nc1ccc(OC(F)(F)F)cc1)C(=O)O | · | · | 7%
CCOC(=O)c1nn(-c2ccc(OC)cc2)c(=O)c2c(N)scc12 | ? | -26% | 8.9µM*
CN(C(=O)CSc1nc2c(c(=O)[nH]1)CCC2)c1ccccc1 | · | · | -12%
O=C(CC(c1ccccc1)c1ccccc1)OCn1nnc2ccccc2c1=O | 11 | -15% | -15%
CCOc1ccc(N(C)S(=O)(=O)c2ccc(C)c(C(=O)OCC(=O)c3c[nH]c4ccccc34)c2)cc1 | · | · | 0%
COc1cc(/C=C2\SC(=O)N(Cc3ccc(F)cc3)C2=O)cc([N+](=O)[O-])c1O | · | · | 0.71µM*
O=C(O)[C@@H](O)c1ccc(F)cc1 | · | -4% | 1%[13.5 µM]
O=C(CSc1ncnc2c1nnn2Cc1ccccc1)NC1CCCC1 | · | · | 8%
N#C/C(=C/c1ccc([N+](=O)[O-])cc1)C(=O)Nc1ccccc1O | -10 | -3% | 7.9µM*
Cc1csc(SCC(=O)Nc2sccc2C(N)=O)n1 | · | · | -1%
O=[N+]([O-])c1ccccc1SN(Cc1ccccc1)c1ccccn1 | -2 | -5% | ?
Cc1ccc(-n2c(SCc3ccc([N+](=O)[O-])cc3)nc3ccccc3c2=O)cc1 | 44 | -13% | ?
Cc1ccnc(NC(=O)c2cccc(NS(=O)(=O)c3ccccc3C)c2)c1 | ? | -5% | -4%
CCOC(=O)CS(=O)(=O)c1nc(-c2ccccc2)cc(C(F)(F)F)n1 | ? | 14µM* | -1%
CCOc1ccc(S(=O)(=O)N(CC(=O)N/N=C/c2ccc(-c3ccc([N+](=O)[O-])cc3)o2)c2ccccc2)cc1 | 47 | -21% | 25µM*
COc1ccc(NCC(=O)N/N=C/c2c(C)nn(Cc3ccccc3)c2Cl)cc1 | -5 | ? | 16µM*
CCc1nn(CC(=O)Nc2cc(C)ccc2C)c(=N)s1 | · | · | -3%
COc1cc(/C=C(\C#N)C(N)=O)cc(CSc2nc3ccccc3s2)c1O | · | 40µM* | ?
COc1cc(NC(=S)N2CCCCC2C)cc(OC)c1OC (configuration not stated) | · | · | 15%
CC(C)[C@H](NC(=O)c1ccco1)C(=O)OCC(=O)Nc1cccc(F)c1 | · | · | 11%
CCOC(=O)c1cccc(NC(=O)c2cccnc2)c1 | 22 | -9% | -1%
Cc1noc(C)c1CN1C(=O)NC(Cc2ccccc2)(Cc2ccccc2)C1=O | -107* | -2% | -4%
Cc1ccc(CC(=O)NCc2ccc(F)cc2)cc1 | · | · | 8%
SMILES | PNC inhibitor | HPGD inh | ALDH1A1 inh
O=C(Nc1cccc(NC(=O)C2CCCO2)c1)c1ccco1 (configuration not stated) | · | · | -5%
O=[N+]([O-])c1ccc(NC(=S)NCc2ccncc2)cc1 | · | · | 11µM*
Cc1c(C(=O)NN2CCOCC2)oc2ccccc12 | · | · | -8%
CC1CN(Cc2csc(-c3ccc(Cl)cc3)n2)CC(C)O1 (configuration not stated) | · | · | 16µM*
CCN1CCN(Cc2ccc(OCc3ccccc3)cc2)CC1 | 35 | -11% | ?
COc1ccc(S(=O)(=O)N2CCC3(CC2)OCCO3)cc1 | · | · | 7%
COc1ccc(CNC(=O)COC(=O)/C=C/c2ccco2)cc1 | · | · | 25µM*
COc1ccc(O)c(N)c1 | · | · | 25µM*
O=C1CCC(=O)N1c1ccc(CSc2nnnn2C2CCCCC2)cc1 | ? | -11% | ?
CC1CC2(C)Oc3ccccc3CC2C(C)C1CNCCCN(C)C (configuration not stated) | · | · | -1%
CCOc1ccc(-n2nnnc2SCC(=O)c2ccccc2)cc1 | -4 | -7% | -9%
COc1ccc(N=C2CC(C)(C)CC(=O)/C2=C(/O)c2ccccc2)cc1 | · | · | 11%
CCOC(=O)N/N=C1/C[C@@H](O)[C@@H](O)[C@@H]2[C@H]3C(=O)N(c4ccc(F)cc4F)C(=O)[C@@H]3CC[C@H]12 | · | · | 13%[13.5 µM]
CC1CCN(C(=O)CN2C(=O)c3ccccc3S2(=O)=O)CC1 | ? | -14% | -3%
COc1ccc(C=O)cc1COc1ccc(Cl)cc1[N+](=O)[O-] | 57 | 0% | 2%
CCCNC(=O)CCCCn1c(=S)[nH]c2c([nH]c3ccc(OC)cc32)c1=O | · | · | 0%
CCOc1ccc(NC(=O)CSc2nc3[nH]ncc3c(=O)n2-c2ccccc2OC)cc1 | -11 | -9% | 8.9µM*
COc1ccccc1NC(=O)c1c(Nc2ccccc2C)sc(C(=O)Nc2cccc(Cl)c2)c1N | ? | -11% | 5%
COc1ccc(OC)c(S(=O)(=O)N2CCC(C(=O)NC(C)c3ccccc3)CC2)c1 (configuration not stated) | -23 | -4% | -5%
O=C(c1cc2ccccc2o1)N1CCCC1 | · | · | 5%
Cc1ccccc1N=C/C=C1/C=C(c2ccccc2)OC(C)(C)O1 | -10 | -19% | 2.2µM*
COc1ccc(CN(C(=O)c2ccccc2OC)C2CCS(=O)(=O)C2)cc1 (configuration not stated) | -22 | -2% | 3%
Cc1cc(=O)oc2cc(OCC(=O)Nc3nnc(CC(C)C)s3)ccc12 | 38 | -23% | ?
Cc1ccc(N=Cc2ccc(N(C)C)cc2)cc1 | -16 | -15% | 0.56µM*
OC1(Cc2ccccc2)CCNCC1 | · | · | 8%
SMILES | PNC inhibitor | HPGD inh | ALDH1A1 inh
CCOC(=O)Cn1nc(C)n(-c2ccc(C(C)(C)C)cc2)c1=O | 59 | 0% | 4%
COc1ccc(-n2nnnc2-c2cccnc2)cc1 | 3 | -3% | 8%
COc1ccc(OC2C=CC(c3ccccc3)OC2CO)c(C(C)(C)C)c1 (configuration not stated) | · | · | 14%[13.5 µM]
Cc1cc(=O)[nH]c(N/N=C/C2=C(N3CCOCC3)C(=C\c3ccc(Cl)cc3)/CC2)n1 | -2 | -20% | 11µM*
COc1cc(/C=C/C(=O)O)cc(S(=O)(=O)Nc2ccc3nc(SC)sc3c2)c1OC | · | · | 11%
Cc1nn(CC(=O)N2CCOCC2)c(=O)c2ccccc12 | 10 | · | -2%
CC1Cc2ccccc2N1C(=O)c1ccc(N2CCCC2)c([N+](=O)[O-])c1 (configuration not stated) | -6 | -20% | 13µM*
